Laboratory results from PubChem BioAssay.

Test: splicing luciferase reporter signal modulators, primary screen, spliceosome inhibition project, cell-based, HEK293, splice +/- reporter (AID 1101);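 further: HEK293 cells carrying a splicing-competent luciferase reporter gene; test concentration not given here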
Details: luminescence, 24 h, higher = more signal, called active from +8 up or from −8 down

z-score, inactive:
COc1ccc([Si](C)(C)[C@H]2[C@H](CC(=O)N3CCC[C@H]3CO)O[C@@]3(C(=O)N(Cc4cccc(N5C(=O)COc6ccccc65)c4)c4ccccc43)[C@@H]2C)cc1 -0.867
CC(=O)OC[C@H]1O[C@H](C#CCCCc2ccccc2)C=C[C@@H]1OC(C)=O 0.492
CC(C)[C@H](NC(=O)OC(C)(C)C)[C@@H](O)CC(=O)OC(C)(C)C -0.566
COCCCNC(=O)[C@]1(CCC(=O)OC(C)(C)C)N=C(c2ccc(OCCCO)cc2)O[C@@H]1c1ccccc1N=[N+]=[N-] -1.14
C[C@@H]1C=CCC(=O)OC[C@H](C)C(=O)N[C@@H](C)C(=O)OC1 -0.586
COC(=O)[C@@]1(Cc2ccc(F)cc2)[C@H]2c3cc(C(=O)N(C)C)n(Cc4ccc(OC)c(OC)c4)c3C[C@H]2CN1C(=O)c1ccccc1 -3.2
CCCCCN1CC=CC23O[C@@H]4C=CCOC(=O)[C@@H]4[C@H]2C(=O)N(CCCCCCO)[C@@H]3C1=O (stereo not given in full) -0.0127
COc1ccc(O[C@H]2C=C[C@@H](c3ccccc3)O[C@@H]2COC(=O)CCC(C)=NO[C@H](C)c2cn([C@@H]3COC[C@H]3O)nn2)cc1 -1.25
C#C[C@@H]1Oc2ccccc2S(=O)(=O)N2CCC[C@H]12 0.712
CC(C)(C)OC(=O)CC[C@]1(C(N)=O)COC(c2ccc(OCCCO)cc2)=N1 -0.337
COc1ccc(O[C@H]2C=C[C@@H](c3ccccc3)O[C@@H]2COC(=O)CCC(C)=NOC[C@@H](C)[C@H](OCc2ccccc2)C(C)C)cc1 0.292
Cc1ccc(F)cc1S(=O)(=O)N[C@@H]1CCN(Cc2ccc(CC(C)C)cc2)C1 1.1
CCc1cc2c(nc1CC)CCN(CCC(C)=NOC(C)CN1CCCc3nc(C)c(C)cc31)C2 (stereo not given) 0.211
Cc1ccc(S(=O)(=O)N[C@@H]2COC(=O)[C@H](C)COC(=O)CC=C[C@H]2C)cc1 0.159
O=C1C[C@@H](O)[C@@H](O)[C@@H]2[C@@H]3C(=O)N(Cc4ccc5c(c4)OCO5)C(=O)[C@@H]3CC[C@@H]12 0.706
CN1C(=O)[C@@]2(CCC(=O)OC(C)(C)C)N=C(c3ccc(OCCCO)cc3)O[C@H]2c2ccccc21 -0.0334
COCCOC(=O)N1C(=O)[C@@]2(c3cc(C#CC4(O)CCCCCC4)ccc31)[C@H](C(=O)N1CCN(c3ncccn3)CC1)[C@H]1C(=O)O[C@H](c3ccccc3)[C@H](c3ccccc3)N1[C@@H]2c1ccc(OCCO)cc1 -0.702
CCOC(=O)[C@H](CC(C)C)NC(=O)CCC1CC(OC(=O)NCc2cccc3ccccc23)CC2(CCCC(COC(=O)NCCc3ccccc3OC)O2)O1 (stereo not given in full) -0.139
COC(=O)[C@H](C)NC(=O)CCC1CC(OC(=O)NCc2cccc3ccccc23)CC2(CCCC(COC(=O)NCCc3ccc(Cl)cc3)O2)O1 (stereo not given in full) -0.875
O[C@@H](Cc1ccccc1)[C@H]1C2C=CCCC(c3ccccc3)=C2CN1Cc1cccc(Cl)c1 (stereo not given in full) -0.205
O=C1[C@H]2[C@H]3[C@H](O)[C@H](O)CC(=NO[C@@H]4O[C@H](CO)[C@@H](O)[C@H](O)[C@H]4O)[C@@H]3CC[C@H]2C(=O)N1Cc1ccccc1 -0.847
COCCOC(=O)N1C(=O)[C@@]2(c3cc(C#CCNC(N)=O)ccc31)[C@H](c1ccccc1OCCO)N1[C@H](c3ccccc3)[C@H](c3ccccc3)OC(=O)[C@H]1[C@@H]2C(=O)N1CCN(c2ncccn2)CC1 -0.099
O=C1[C@H]2[C@H]3[C@H](O)[C@H](O)CC(=NO[C@@H]4O[C@H](CO)[C@@H](O)[C@H](O)[C@H]4O)[C@H]3CC[C@H]2C(=O)N1Cc1ccccc1 -0.741
CC(C)(C)N1C(=O)[C@H]2[C@H]3[C@H](O)[C@H](O)CC(=NO[C@@H]4O[C@H](CO)[C@@H](O)[C@H](O)[C@H]4O)[C@@H]3CC[C@H]2C1=O 0.519
O=C1[C@H]2[C@H]3[C@H](O)[C@H](O)CC(=NO[C@@H]4O[C@H](CO)[C@@H](O)[C@H](O)[C@H]4O)[C@H]3CC[C@H]2C(=O)N1C1CCCCC1 -0.381
CC[C@@H](c1ccccc1)n1c(=O)n2n(c1=O)[C@H]1[C@H](O)[C@@H]3O[C@@H]3C(=NOCC(C)C)[C@H]1CC2 1.26
CCCC[C@@H](O)C1=C(C)C[C@H]2C(=O)N(Cc3ccccc3)C(=O)[C@H]2[C@H]1CO 0.0445
CC(C)=C1C(=O)C(c2ccccc2)=C2CN3C(=O)N(CCc4ccccc4)C(=O)[C@]3(Cc3ccc(F)cc3)[C@H]21 0.762
N#Cc1ccc(NN2C(C(O)c3cc(C(F)(F)F)cc(C(F)(F)F)c3)C=CC3C(=O)N(c4ccccc4)C(=O)C32)cc1 (stereo not given) 0.628
[N-]=[N+]=NCc1ccccc1[C@@H]1OC(c2ccc(OCCCO)cc2)=N[C@]1(Cc1ccccc1)C(=O)N1CCOCC1 -0.962
CC(CCN1CCCCc2nc(C)c(C)cc21)=NOC(C)CN1CCCCc2nc(C)c(C)cc21 (stereo not given) 0.127
O=C(NN=C1C[C@@H](O)[C@@H](O)[C@@H]2[C@@H]3C(=O)N(c4cccc(Oc5ccccc5)c4)C(=O)[C@@H]3CC[C@H]12)OCc1ccccc1 0.0933
CCOC(=O)CCN1C(=O)[C@H]2[C@H]3[C@H](O)[C@H](O)CC(=O)[C@H]3CC[C@H]2C1=O -1.11
O=C1O[C@@H](c2ccccc2)[C@@H](c2ccccc2)N2[C@@H](c3ccc(OCCO)cc3)[C@]3(C(=O)Nc4ccc(C#CCCO)cc43)[C@@H](C(=O)N3CCCCCCC3)[C@H]12 -0.277
c1ccc(C2NCCc3c2[nH]c2ccccc32)cc1 (stereo not given) -0.231
